Results on 21 compounds are retold here after PubChem BioAssay (EPA / NIEHS).

Records with an inconclusive call do not appear. Activity calls are given as the source filed them. The calls were made as follows, unless noted: active = hit-call score of the fitted dose curve at least 0.9, where 1 is the maximum; inconclusive = response in the unintended direction; inactive = score below 0.9.

Assay [1] can be described thus: Tanguay_ZF_120hpf_TR_legacy: (Legacy) Oregon State University Tanguay Lab 120 Hour Post-fertilization zebrafish Assay for Touch Response (AID 2283667). In a few lines: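 5D WT embryos; static exposure to 120 hpf, 28C, sealed/dark; DMSO 0.64% v/v final. TR scored present/absent; dead embryos excluded. Pos ctrl 5uM trimethyltin chloride.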
Assay [2] in a line: Tanguay_ZF_120hpf_ActivityScore_legacy: (Legacy) Oregon State University Tanguay Lab 120 Hour Post-fertilization zebrafish Assay Score for Activity (AID 2283742).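 As to AC50: dechorionated Tropical 5D wild-type zebrafish embryos held singly per well; static exposure from 6 hpf until 120 hpf at 28 °C.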 The method, boiled down: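 Embryos are staged, enzymatically dechorionated at 4 hpf, placed individually at 6 hpf, then held in test chemical (0.64% DMSO) at 28C until 120 hpf. Mortality and malformations are scored by brightfield, with non-mortality endpoints skipped for dead embryos.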

A short description of assay [3]: STM_H9_CystineISnorm_perc: Stemina devTOX quickPredict H9 human embryonic stem cell (hESC)-based Assay for Cystine (CYSS) Metabolite Biomarker, Normalized (AID 2283713; active = hit-call score of the fitted dose curve at least 0.9, where 1 is the maximum; inactive = score below 0.9). The method, boiled down:
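H9 hESC, pluripotent; compound 72h, re-dosed q24h with medium change. Last-24h medium → 40% acetonitrile deproteinization → UPLC-HRMS. CYSS area / C13-CYSS standard, then % of 0.1% DMSO median.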

Assay [4] has as its system Thyroperoxidase (TPO), gene 54314. Put plainly: CCTE_Simmons_AUR_rTPO: CCTE's Amplex UltraRed Assay for Thyroperoxidase (TPO) Inhibition, Simmons Lab (AID 2283662).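 Also: potency for loss of signal meaning inhibition of peroxidase activity.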 In a few lines:
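Rat thyroid microsomes (5 ug protein) were incubated with test compound (8 concentrations, 5 nM–87.5 uM final, 0.5% DMSO), 25 uM Amplex UltraRed and 300 uM H2O2 in 200 mM phosphate buffer for 30 min at 37C in the dark; fluorescence read at 544/590 nm.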

A short description of assay [5]: CCTE_Simmons_CellTiterGLO_HEK293T: Viability Assessment in CCTE's Assays for Thyroperoxidase (TPO) Inhibition, Simmons Lab (AID 2283665). The method, boiled down: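 HEK293T, 10 000 cells/well, DMEM + 1% FBS; 8-pt titration 5 nM–87.5 uM [final], 0.5% DMSO; 24 hr, 37C, 5% CO2; CellTiter-Glo luminescence; n=3 biological replicates.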
For orientation: In ATP-based viability assays light output follows the ATP content of the culture.

Assay [6] deals with Thyroperoxidase (TPO), gene 445522. Put plainly: CCTE_Simmons_GUA_TPO: CCTE's Guaiacol Assay for Thyroperoxidase (TPO) Inhibition, Simmons Lab (AID 2283750). In a few lines: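 Porcine thyroid microsomes (25 ug) in 200mM potassium phosphate, preincubated 30 s at 37C with compound (8 concentrations, 5 nM–87.5 uM) and 35mM guaiacol; 1mM H2O2 starts reaction. Absorbance change at 450nm over first 80 s; loss of signal versus DMSO, three replicates.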

The target of assay [7] is Luciferin 4-monooxygenase (Photinus pyralis) (UniProt P08659). The assay is described as follows: CCTE_Simmons_QuantiLum_inhib_2: CCTE's Firefly Luciferase Inhibition Assay, Simmons Lab (AID 2283767). The method, boiled down: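 Luminescence loss relative to DMSO vehicle defines inhibition; detection reagent containing 150 uM D-luciferin and 147 uM dATP (final, pH 7.8) is injected immediately before each read. Enzyme is preincubated with an 8-point titration (5 nM–87.5 uM final) for 30 min at 37C.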
Sequence of Luciferin 4-monooxygenase (Photinus pyralis) (P08659 whole entry, looked up): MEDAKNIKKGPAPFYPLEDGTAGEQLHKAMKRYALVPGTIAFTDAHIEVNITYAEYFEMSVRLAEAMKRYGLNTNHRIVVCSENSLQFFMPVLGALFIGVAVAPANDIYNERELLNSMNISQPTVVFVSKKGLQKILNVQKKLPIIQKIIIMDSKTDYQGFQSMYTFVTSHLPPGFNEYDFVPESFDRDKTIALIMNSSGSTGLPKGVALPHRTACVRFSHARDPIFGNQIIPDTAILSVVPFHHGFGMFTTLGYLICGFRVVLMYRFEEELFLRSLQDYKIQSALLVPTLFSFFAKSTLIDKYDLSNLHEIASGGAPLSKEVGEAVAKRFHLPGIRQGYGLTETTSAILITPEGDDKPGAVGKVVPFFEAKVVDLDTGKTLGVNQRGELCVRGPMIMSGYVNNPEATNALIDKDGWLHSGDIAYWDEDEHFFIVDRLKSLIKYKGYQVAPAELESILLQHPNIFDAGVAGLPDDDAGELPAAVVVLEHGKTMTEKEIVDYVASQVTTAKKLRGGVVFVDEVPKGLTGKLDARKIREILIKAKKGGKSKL

A short description of assay [8]: CCTE_Padilla_ZF_144hpf_TERATOSCORE: (Legacy) CCTE's 144 Hour Post-fertilization zebrafish Assay Teratoscore, Padilla Lab (AID 2283679; active = hit-call score of the fitted dose curve at least 0.9, where 1 is the maximum; inactive = score below 0.9;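 as to AC50: zebrafish embryos with chorions exposed by immersion from 6-8 hpf to 5 dpf with daily renewal; teratogenicity score from eye scoring of death hatching and malformations at 144 hpf; higher score means more developmental defects relative to DMSO baseline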). In a few lines:
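Larvae scored by eye at 144 hpf for death, hatching and malformations after a day in clean Hanks'. Before that, daily-renewed exposure at 80 uM (0.4% DMSO, 26C) from roughly 6-8 hpf through 5 dpf, 4 embryos per chemical.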

Read-out in assay [9]: solute carrier (SLC10A1), SLC10A1 (gene 6554)
Put plainly: LTEA_HepaRG_SLC10A1: Life Technologies and Expression Analysis (LTEA) Assay for solute carrier (SLC10A1) using HepaRG (AID 2283657; active = hit-call score of the fitted dose curve at least 0.9, where 1 is the maximum; inactive = score below 0.9). Conditions: mRNA level, 48 h; actives raise or lower the signal. The method, boiled down:
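Transcript levels were measured by qRT-PCR after human HepaRG cells received test chemical for 48 hours, up to 100 uM in half-log dilutions. Values come from bidirectional concentration-response fitting relative to 0.5% DMSO vehicle.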

Read-out in assay [10]: matrix metalloproteinase-1 (MMP1), MMP1 (gene 4312)
Put plainly: LTEA_HepaRG_MMP1: Life Technologies and Expression Analysis (LTEA) Assay for matrix metalloproteinase-1 (MMP1) using HepaRG (AID 2283658; active = hit-call score of the fitted dose curve at least 0.9, where 1 is the maximum; inactive = score below 0.9). The note with it: mRNA level, 48 h; actives raise or lower the signal. The method, boiled down:
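MMP1 transcript read by TaqMan qRT-PCR (Fluidigm array) after 48 h chemical exposure of HepaRG cells in serum-free induction medium. Eight-point half-log series, top 100 uM, 0.5% DMSO vehicle. Bidirectional curve fit against DMSO baseline.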

Read-out in assay [11]: Cytochrome P450 (CYP24A1_1), CYP24A1 (gene 1591)
Put plainly: LTEA_HepaRG_CYP24A1_1: Life Technologies and Expression Analysis (LTEA) Assay for Cytochrome P450 (CYP24A1_1) using HepaRG (AID 2283671; active = hit-call score of the fitted dose curve at least 0.9, where 1 is the maximum; inactive = score below 0.9). Conditions: mRNA level, 48 h; actives raise or lower the signal. In a few lines:
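In this test, gene induction or suppression of CYP24A1 in human HepaRG liver cells is measured by qRT-PCR after 48 h chemical treatment (eight concentrations, maximum 100 uM). Values are fitted bidirectionally relative to DMSO.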

Assay [12] is described as follows: ArunA_CellTiter_hNC: Viability Assessment in the ArunA Biomedical's Oris Neural Crest (hNC) Cell Migration Assay (AID 2283752). The method, boiled down: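 Cell titer was measured with the CellTiter Aqueous One reagent after 72 h of chemical dosing. Cells were H9-derived embryonic neural crest stem cells seeded on Matrigel, 60,000 per well, and given 16 h at 37C beforehand.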

The nature of assay [13]: ArunA_CellTiter_hNP: Viability Assessment in the ArunA Biomedical's Oris Neural Crest (hNC) Cell Migration Assay (AID 2283753). In a few lines: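 H9-derived hNP1 neuroprogenitors, 60,000/well on Matrigel, cultured 16 h, then 72 h chemical exposure in test medium. Cell titer via CellTiter Aqueous One; positive-direction fit vs DMSO.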
Assay [14] in a line: ArunA_NOG_NucleusCount: ArunA Biomedical's Neurite Outgrowth (NOG) Assay for Nucleus Count (AID 2283756). The method, boiled down: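 Human H9-derived differentiated neurons were exposed for 48 h right after seeding. Hoechst-stained nuclei gated by size and intensity were counted by automated high-content imaging as viable neurons. Loss of signal vs DMSO.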
Assay [15] is described as follows: ArunA_NOG_NeuriteLength: ArunA Biomedical's Neurite Outgrowth (NOG) Assay for Neurite Length (AID 2283757). The method, boiled down: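 Differentiated human H9-derived neurons were exposed for 48 h from seeding, then stained with Hoechst and βIII-tubulin. Automated high-content imaging gave total neurite length per valid neuron, counting processes >10 um. Loss of signal was scored versus DMSO.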

The nature of assay [16]: ArunA_NOG_NeuritesPerNeuron: ArunA Biomedical's Neurite Outgrowth (NOG) Assay for Neurites Per Neuron (AID 2283758). The method, boiled down: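 Differentiated human H9-derived neurons exposed to chemicals for 48 h from seeding, then stained with Hoechst and βIII-tubulin/DyLight 488. Automated imaging counted neurites (processes >10 um) per valid neuron; loss of signal versus DMSO scored.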

The nature of assay [17]: ArunA_NOG_BranchPointsPerNeurite: ArunA Biomedical's Neurite Outgrowth (NOG) Assay for Branch Points Per Neurite (AID 2283759). In a few lines: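 Automated image analysis traced neurites (processes >10 um) from valid cell bodies after Hoechst and βIII-tubulin staining. hNN cells from H9 embryonic stem cells, 48 h exposure. Fitted bidirectionally against DMSO.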

`CCCCCCCCN(C)C`: the compound was classed as inactive in assay [1] and in assay [2].
With `C[C@]12C=CC(=O)C=C1CC[C@H]1[C@@H]3C[C@@H](O)[C@](O)(C(=O)CO)[C@@]3(C)C[C@H](O)[C@@]12F`, the compound was called inactive in [1] and in [3]. Moreover, in [2], the AC50 was 0.00064 µM (active).
Take `NNC(=O)c1ccncc1`: the AC50 in assay [4] was 1.92 µM (active); in assay [6], 20.7 µM (active). The compound was classed as inactive in [5], in assay [1], in assay [2] and in assay [7].
Take `CC(C)CCCCCCOC(=O)C1CCCCC1C(=O)OCCCCCCC(C)C` (configuration not stated): the compound was classed as inactive in [1] and in [2].
With `CCCCCCCC1CCC(=O)O1` (configuration not stated), in assay [1], the compound was classed as inactive. In addition, the AC50 in assay [8] is 8.03 µM (active); in assay [2], 43.7 µM (active).
Regarding `CCCC(CCC)C(=O)O`, the result in [9], in [10], in [1], in [11], in assay [2] and in [12] was inactive. Also, the call in assay [13] was inactive. For the same compound, the AC50 was 78.7 µM (active) in assay [8]; 242 µM (active) in assay [3]; 82.6 µM (active) in assay [14]; 77.4 µM (active) in [15]; 91.1 µM (active) in [16]; 69.6 µM (active) in [17].
Consider `OC(Cn1cncn1)(Cn1cncn1)c1ccc(F)cc1F`, for which the outcome in assay [1], in assay [3] and in [2] was inactive.
With `CCCCC(CC)C(=O)OCCOCCOCCOC(=O)C(CC)CCCC` (configuration not stated), the AC50 in [8] was 4.5 µM (active). Further, the compound was called inactive in assay [2].
With `CC(C)CC(C)O` (configuration not stated), in assay [2], the compound was called inactive.
Consider `O=C(O)c1cccc(C[C@@H]2COc3ccc(OCc4nc5cc(F)ccc5s4)cc3[C@@H]2O)c1`, for which the AC50 is 0.463 µM (active) in [8] and 37.3 µM (active) in assay [2].
In the case of `CCCCCOC(C)=O`, the result in assay [2] was inactive.
Turning to `CNC(C)=O`, in assay [2], the result was inactive.
For `CCCCCCCCCCCCCCO`, the result in assay [2] was inactive.
For the compound `c1ccc2ncccc2c1`, the result in assay [2] was inactive.
Regarding `O=C1CN(N=Cc2ccc([N+](=O)[O-])o2)C(=O)N1`, the call in assay [8] and in assay [2] was inactive. The AC50 in assay [3] was 5.91 µM (active).
With `CCCCCCOC(=O)CC(CC(=O)OCCCCCC)(OC(=O)CCC)C(=O)OCCCCCC`, the compound was called inactive in assay [2].
On to `CCCc1ccccc1`, for which the compound was called inactive in [8] and in assay [2].
For `CC(=O)c1ccccc1`, the compound was classed as inactive in [2].
As to `OCCOCCOCCO`, in assay [2], the outcome was inactive.
Turning to `CCCCOC(=O)c1ccccc1`, the AC50 in assay [8] is 59.1 µM (active). Also, the result in assay [2] was inactive.
Regarding `O=S(=O)(O)c1ccc(N=Nc2c(O)ccc3cc(S(=O)(=O)O)ccc23)cc1`, the outcome in [2] was inactive.

As a reminder, the AC50 is the midpoint of the concentration-response curve, whichever way the signal moves.
